Measurements as given in PubChem BioAssay (Tox21).
Calls of active or inactive are those of the source. Where a call stands in place of a potency, no number is given. Unless noted, calls follow the shape of the dose curve; as a rule, active = well fitted curve in the direction sought with a large enough effect in the repeat runs; inconclusive = weak or mixed curves; inactive = no such curve, though single readings can be large; an effect the other way counts as inactive or inconclusive.

Tests used:
Aromatase (Homo sapiens) = Aromatase (Homo sapiens) (UniProt P11511); assay: qHTS assay to identify aromatase inhibitors (AID 743083); also: series mostly up to about 70 µM; nearly all actives have a fitted effect of over 55% in size
[1] = biological target: Aryl hydrocarbon receptor (Homo sapiens) (UniProt P35869); assay: qHTS assay to identify small molecule that activate the aryl hydrocarbon receptor (AhR) signaling pathway (AID 743085);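 also: HG2L7.5c1 human HepG2 liver cells with stably integrated DRE-driven firefly reporter; series mostly up to about 70 µM; nearly all actives have a fitted effect of over 15% in size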
How it was run: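 Steps: seed HepG2-AhR-luc cells; allow 5 h at 37C; pin-transfer test compound or vehicle; incubate 24 h at 37C; add viability dye (30 min, 37C) and read fluorescence; add luciferase substrate (30 min, RT) and read luminescence.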

[2] = qHTS assay for small molecules that induce genotoxicity in human embryonic kidney cells expressing luciferase-tagged ATAD5 (AID 651632); also: nearly all actives have a fitted effect of over 15% in size
How it was run: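 HEK293T cells carrying a luciferase reporter tagged to ATAD5 were exposed to compound or DMSO vehicle for 16 hr at 37C, 5% CO2. Amplite was added, and after 30 min at room temperature luciferase activity was read as a marker of ATAD5 induction.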

[3] = qHTS assay for small molecule agonists of the p53 signaling pathway - cell viability (AID 651633; calls by dose curve; also: nearly all actives have a fitted effect of over 30% in size; also: potency is read from the fitted curve at half-maximal effect)
How it was run: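 p53RE-bla cells, seeded at 4,000 per well and rested 5 h at 37 C/5% CO2, received compounds in DMSO for 16 h at 37 C. CellTiter-Glo was then added, and luminescence was read after 30 min at room temperature to gauge cytotoxicity.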

[4] = qHTS assay for small molecules that induce genotoxicity in human embryonic kidney cells expressing luciferase-tagged ATAD5 - cell viability (AID 651634; calls by dose curve; also: nearly all actives have a fitted effect of over 25% in size)
How it was run: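 HEK293T cells expressing luciferase-tagged ATAD5 were exposed to compound or DMSO for 15.5 hr at 37C, 5% CO2. Viability was then read as live-cell protease activity by CellTiter-Fluor fluorescence after 30 min at 37C.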

[5] = qHTS assay for small molecule disruptors of the mitochondrial membrane potential - cell viability (AID 720634; calls by dose curve;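 also: human HepG2 liver cancer cells; series mostly up to about 83 µM; nearly all actives have a fitted effect of over 20% in size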)
How it was run: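 HepG2 cells seeded overnight at 37 C, then exposed to compound or DMSO for 1 hr at 37 C, 5% CO2. m-MPI dye added, then CellTiter-Glo for 30 min at room temperature; viability read as ATP luminescence.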

[6] = qHTS assay for small molecule disruptors of the mitochondrial membrane potential (AID 720635); also: potency is read from the fitted curve at half-maximal effect
How it was run: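 HepG2 cells (2,000/well) attached overnight at 37C, then took compound for 1 hr at 37C, 5% CO2. Mito-MPS dye was added for 30 min; fluorescence was read at 490/535 nm (monomers) and 540/590 nm (aggregates).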

[7] = qHTS assay to test for compound auto fluorescence at 590 nm (red) in HepG2 cells (AID 720674)
How it was run: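 Rose Bengal sodium served as the red fluorophore standard. HepG2 monolayers (overnight attachment, MEM with 10% FBS) were exposed to test compounds for 1 hr at 37 C and read at Ex 540/Em 590 nm.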

[8] = qHTS assay to test for compound auto fluorescence at 590 nm (red) in HEK293 cells (AID 720679)
How it was run: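 HEK293 cells (2,000/well, medium with 10% dialyzed FBS) attached for 4-5 hr at 37C, received 23 nL compound and were incubated overnight at 37C, 5% CO2. Red fluorescence was then read at 540/590nm Ex/Em, referenced to Rose Bengal sodium.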

[9] = qHTS assay to test for compound auto fluorescence at 460 nm (blue) in HEK293 cell free culture (AID 720681)
How it was run: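 Test compounds were pinned into cell-free culture medium (DMEM with 10% FBS) and fluorescence was read directly at Ex/Em 405/460 nm. Signals were expressed as fluorescence equivalents of triamterene, with DMSO vehicle as control.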

[10] = qHTS assay to test for compound auto fluorescence at 535 nm (green) in HEK293 cell free culture (AID 720682)
How it was run: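 Steps: dispense DMEM/10% FBS into empty wells; pin in compound or DMSO; measure fluorescence at 485/535 nm. Values are fluorescein equivalents.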

[11] = qHTS assay to test for compound auto fluorescence at 590 nm (red) in HEK293 cell free culture (AID 720683)
How it was run: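 Tox21 10K library compounds were pinned into cell-free DMEM with 10% FBS and fluorescence was read at excitation 540 nm. Activity is expressed as Rose Bengal sodium equivalency.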

[12] = qHTS assay to test for compound auto fluorescence at 590 nm (red) in HepG2 cell free culture (AID 720684)
How it was run: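 Measured in medium alone (MEM containing 10% FBS) following pintool addition of compound; emission at 590 nm with 540 nm excitation, referenced to Rose Bengal sodium.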

[13] = qHTS assay to test for compound auto fluorescence at 535 nm (green) in HepG2 cell free culture (AID 720686)
[14] = qHTS assay to test for compound auto fluorescence at 460 nm (blue) in HepG2 cells (AID 720687)
How it was run: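 Cells (2,000/well in MEM with 10% FBS) attached overnight at 37 C, then were exposed to compound or DMSO for 1 hr at 37 C, 5% CO2. Fluorescence read at Ex/Em 405/460 nm, expressed as triamterene-equivalent signal.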

[15] = biological target: Glucocorticoid receptor (Homo sapiens) (UniProt P04150); assay: qHTS assay to identify small molecule agonists of the glucocorticoid receptor (GR) signaling pathway (AID 720691; active = well fitted activation curve with a large enough effect in the signal ratio in the repeat runs, not every such curve was filed as active; inconclusive = weak or mixed curves, or effect the other way; inactive = no such curve, though single readings can be large or run the other way; the % refers to the signal ratio)
How it was run: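 GR-bla HeLa cells (beta-lactamase reporter under glucocorticoid response element) were plated 4 h at 37 C/5% CO2, given compounds in DMSO, and incubated 18 h at 37 C. LiveBLAzer B/G FRET substrate was added for 2 h at room temperature, then fluorescence intensity read.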

[16] = biological target: Glucocorticoid receptor (Homo sapiens) (UniProt P04150); assay: qHTS assay to identify small molecule antagonists of the glucocorticoid receptor (GR) signaling pathway (AID 720692; active = well fitted inhibition curve with a large enough effect in the signal ratio in the repeat runs, not every such curve was filed as active; inconclusive = weak or mixed curves, or effect the other way; inactive = no such curve, though single readings can be large or run the other way; the % refers to the signal ratio)
How it was run: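 GR-bla HeLa cells (beta-lactamase reporter under glucocorticoid response element) were pre-plated 4 h at 37 C, treated with compounds plus 5 nM dexamethasone (final) for 18 h, then read by LiveBLAzer B/G FRET fluorescence after 2 h.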

[17] = qHTS assay to identify small molecule antagonists of the glucocorticoid receptor (GR) signaling pathway - cell viability counter screen (AID 720693); also: nearly all actives have a fitted effect of over 55% in size; also: potency is read from the fitted curve at half-maximal effect
[18] = qHTS assay for identifying genotoxic compounds that show differential cytotoxicity against isogenic chicken DT40 cell lines with known DNA damage response pathways - wild type cell line (AID 743012); also: potency is read from the fitted curve at half-maximal effect; nearly all actives have a fitted effect of over 60% in size
How it was run: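 Parental DNA repair-proficient DT40 cells, 300 per well, were pre-incubated ~0.5 h at 37 C/5% CO2, pin-dosed with compounds in DMSO, then incubated 40 h. Viability was read as CellTiter-Glo luminescence after 30 min at room temperature.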

[19] = qHTS assay to identify small molecule antagonists of the androgen receptor (AR) signaling pathway - cell viability counter screen (AID 743033; also: nearly all actives have a fitted effect of over 45% in size)
[20] = qHTS assay to identify small molecule antagonists of the androgen receptor (AR) signaling pathway using the MDA cell line - cell viability counter screen (AID 743041; also: nearly all actives have a fitted effect of over 45% in size)
How it was run: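 Viability counter screen run alongside the AR antagonist reporter: cells seeded 5 h before compound, R1881 added, 16 h incubation at 37C without CO2, fluorescent CellTiter-Fluor signal quantified.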

[21] = qHTS assay to identify small molecule antagonists of the thyroid receptor (TR) signaling pathway - cell viability counter screen (AID 743064); also: nearly all actives have a fitted effect of over 50% in size; also: potency is read from the fitted curve at half-maximal effect
How it was run: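 Plate GH3.TRE-Luc cells; incubate 4 h at 37 °C; add compound, then T3 to 1 nM final; incubate 23.5 h; add CellTiter-Fluor; incubate 30 min at 37 °C, 5% CO2; read fluorescence.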

[22] = test system: thyroid hormone receptor (rat, GH3 cells); assay: qHTS assay to identify small molecule agonists of the thyroid receptor (TR) signaling pathway (AID 743066; calls by dose curve)
[23] = biological target: Estrogen receptor (Homo sapiens) (UniProt P03372); assay: qHTS assay to identify small molecule antagonists of the estrogen receptor alpha (ER-alpha) signaling pathway (AID 743069; active = well fitted curve in the direction sought with a large enough effect in the signal ratio in the repeat runs, not every such curve was filed as active; inconclusive = weak or mixed curves, or effect the other way; inactive = no such curve, though single readings can be large or run the other way; the % refers to the signal ratio)
How it was run: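 Estradiol-stimulated ER-alpha-UAS-bla HEK293 cells, 18 hr compound exposure at 37C. LiveBLAzer B/G substrate, 2 hr RT, fluorescence read.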

[24] = biological target: Estrogen receptor (Homo sapiens) (UniProt P03372); assay: qHTS assay to identify small molecule agonists of the estrogen receptor alpha (ER-alpha) signaling pathway (AID 743075; calls by dose curve;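 also: HEK293 GripTite cells with ER-alpha and UAS-driven beta-lactamase reporter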; also: potency is read from the fitted curve at half-maximal effect)
[25] = biological target: Estrogen receptor (Homo sapiens) (UniProt P03372); assay: qHTS assay to identify small molecule agonists of the estrogen receptor alpha (ER-alpha) signaling pathway using the BG1 cell line (AID 743079); also: nearly all actives have a fitted effect of over 20% in size; also: potency is read from the fitted curve at half-maximal effect
[26] = qHTS assay to identify small molecule antagonists of the estrogen receptor alpha (ER-alpha) signaling pathway using the BG1 cell line (AID 743080; calls by dose curve;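 also: BG1 cells stimulated with 17beta-estradiol alongside compound; series mostly up to about 70 µM; nearly all actives have a fitted effect of over 25% in size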)
How it was run: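 BG1-Luc-4E2 cells (endogenous full-length ER-alpha, stable 4×ERE-luciferase) were starved 5 days in phenol-red-free medium with 10% charcoal-stripped FBS, plated 24 h, then given compound plus 17beta-estradiol for 21.5 h at 37 C; ONE-Glo luminescence read after 30 min.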

[27] = qHTS assay to identify aromatase inhibitors - cell viability counter screen (AID 743084);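 also: cells stimulated with testosterone during compound exposure; nearly all actives have a fitted effect of over 55% in size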
[28] = qHTS assay to identify small molecule that activate the aryl hydrocarbon receptor (AhR) signaling pathway - cell viability counter screen (AID 743086);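 also: HepG2 liver cells carrying the AhR DRE luciferase reporter; series mostly up to about 70 µM; nearly all actives have a fitted effect of over 45% in size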
How it was run: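 HepG2-AhR-luc (HG2L7.5c1) cells, 4000/well, were preincubated 5 h at 37C, exposed to compound in qHTS format for 24 hr at 37C, then given CellTiter-Fluor for 30 min; viability was read as fluorescence in the reporter wells.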

[29] = qHTS assay for identifying genotoxic compounds that show differential cytotoxicity against isogenic chicken DT40 cell lines with known DNA damage response pathways - Rev3 mutant cell line (AID 743014); also: potency is read from the fitted curve at half-maximal effect; nearly all actives have a fitted effect of over 55% in size
[30] = qHTS assay for identifying genotoxic compounds that show differential cytotoxicity against isogenic chicken DT40 cell lines with known DNA damage response pathways - Rad54/Ku70 mutant cell line (AID 743015); also: potency is read from the fitted curve at half-maximal effect; nearly all actives have a fitted effect of over 60% in size
[31] = qHTS assay to identify small molecule antagonists of the thyroid receptor (TR) signaling pathway (AID 743065)
How it was run: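 GH3.TRE-Luc rat pituitary cells carrying two TR response elements driving luciferase were plated for 4 h, given compound plus 1 nM T3 (final), and incubated 23.5 h at 37 C. ONE-Glo luminescence measured reporter inhibition; CellTiter-Fluor fluorescence tracked cytotoxicity.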

[32] = qHTS assay to identify small molecule antagonists of the estrogen receptor alpha (ER-alpha) signaling pathway - cell viability counter screen (AID 743074; calls by dose curve;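 also: HEK293 cells carrying ER-alpha-UAS-bla reporter stimulated with 17beta-estradiol; potency is read from the fitted curve at half-maximal effect; nearly all actives have a fitted effect of over 45% in size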)
[33] = qHTS assay to identify small molecule antagonists of the estrogen receptor alpha (ER-alpha) signaling pathway using the BG1 cell line - cell viability counter screen (AID 743081)
[34] = biological target: Peroxisome proliferator-activated receptor gamma (Homo sapiens) (UniProt P37231); assay: qHTS assay to identify small molecule agonists of the peroxisome proliferator-activated receptor gamma (PPARg) signaling pathway (AID 743094; active = well fitted activation curve with a large enough effect in the signal ratio in the repeat runs, not every such curve was filed as active; inconclusive = weak or mixed curves, or effect the other way; inactive = no such curve, though single readings can be large or run the other way; the % refers to the signal ratio)
How it was run: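 GeneBLAzer PPARg UAS-bla HEK293H cells carrying a stably integrated beta-lactamase reporter were pre-incubated 5 h at 37C, then exposed to compounds in DMSO for 17 h at 37C; LiveBLAzer B/G FRET substrate was added for 1 h at room temperature and fluorescence read.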

Chain of Aromatase (Homo sapiens) (P11511 whole entry, looked up): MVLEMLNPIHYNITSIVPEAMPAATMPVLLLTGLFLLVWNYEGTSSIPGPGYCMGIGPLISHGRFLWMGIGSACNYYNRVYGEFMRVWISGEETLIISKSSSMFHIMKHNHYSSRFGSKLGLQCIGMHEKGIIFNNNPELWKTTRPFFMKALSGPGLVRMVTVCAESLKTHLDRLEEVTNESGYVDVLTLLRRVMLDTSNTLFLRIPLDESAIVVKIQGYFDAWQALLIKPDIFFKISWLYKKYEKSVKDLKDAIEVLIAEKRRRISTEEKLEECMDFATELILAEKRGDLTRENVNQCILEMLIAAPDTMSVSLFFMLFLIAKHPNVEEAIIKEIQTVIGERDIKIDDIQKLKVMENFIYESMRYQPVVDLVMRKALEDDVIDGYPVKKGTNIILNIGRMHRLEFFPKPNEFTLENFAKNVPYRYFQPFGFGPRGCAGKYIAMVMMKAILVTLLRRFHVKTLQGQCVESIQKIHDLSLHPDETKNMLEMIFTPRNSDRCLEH
Chain of Aryl hydrocarbon receptor (Homo sapiens) (P35869 whole entry, looked up): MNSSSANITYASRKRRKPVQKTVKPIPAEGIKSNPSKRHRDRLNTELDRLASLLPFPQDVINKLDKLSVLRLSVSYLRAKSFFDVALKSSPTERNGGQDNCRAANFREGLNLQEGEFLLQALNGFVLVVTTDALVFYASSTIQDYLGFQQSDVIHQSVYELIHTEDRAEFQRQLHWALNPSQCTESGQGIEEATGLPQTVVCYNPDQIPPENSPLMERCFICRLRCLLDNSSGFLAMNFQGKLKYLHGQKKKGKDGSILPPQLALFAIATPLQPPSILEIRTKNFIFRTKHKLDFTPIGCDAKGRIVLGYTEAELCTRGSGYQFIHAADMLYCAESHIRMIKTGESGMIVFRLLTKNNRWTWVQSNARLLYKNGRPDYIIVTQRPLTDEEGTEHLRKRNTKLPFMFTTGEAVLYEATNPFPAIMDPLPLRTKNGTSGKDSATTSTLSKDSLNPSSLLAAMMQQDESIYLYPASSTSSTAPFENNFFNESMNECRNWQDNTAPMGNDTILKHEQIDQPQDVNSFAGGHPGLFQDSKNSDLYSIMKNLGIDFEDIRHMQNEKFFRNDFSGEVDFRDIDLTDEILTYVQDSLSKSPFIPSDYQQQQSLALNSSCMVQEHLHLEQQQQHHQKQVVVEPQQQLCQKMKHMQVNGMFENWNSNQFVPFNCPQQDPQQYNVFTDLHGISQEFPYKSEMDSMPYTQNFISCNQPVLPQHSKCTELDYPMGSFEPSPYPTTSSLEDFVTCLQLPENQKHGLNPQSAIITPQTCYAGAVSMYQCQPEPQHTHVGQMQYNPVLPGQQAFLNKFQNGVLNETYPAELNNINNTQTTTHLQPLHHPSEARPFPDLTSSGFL
Chain of Estrogen receptor (Homo sapiens) (P03372 whole entry, looked up): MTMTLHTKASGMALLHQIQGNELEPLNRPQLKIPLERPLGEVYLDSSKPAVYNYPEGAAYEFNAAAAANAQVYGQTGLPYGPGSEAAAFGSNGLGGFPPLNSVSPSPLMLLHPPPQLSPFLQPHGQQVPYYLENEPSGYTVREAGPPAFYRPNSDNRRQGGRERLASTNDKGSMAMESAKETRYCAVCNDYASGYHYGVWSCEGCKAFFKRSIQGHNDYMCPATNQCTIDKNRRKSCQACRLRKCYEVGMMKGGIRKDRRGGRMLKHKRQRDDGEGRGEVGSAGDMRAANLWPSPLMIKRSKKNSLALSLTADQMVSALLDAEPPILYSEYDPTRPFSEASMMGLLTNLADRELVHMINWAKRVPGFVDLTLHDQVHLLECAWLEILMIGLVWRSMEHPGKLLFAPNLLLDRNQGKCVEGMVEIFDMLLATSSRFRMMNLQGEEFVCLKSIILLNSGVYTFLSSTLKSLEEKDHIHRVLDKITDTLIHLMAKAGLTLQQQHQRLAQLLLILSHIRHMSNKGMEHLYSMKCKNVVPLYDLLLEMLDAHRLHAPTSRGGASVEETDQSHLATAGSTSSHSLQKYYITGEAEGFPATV
Chain of Glucocorticoid receptor (Homo sapiens) (P04150 whole entry, looked up): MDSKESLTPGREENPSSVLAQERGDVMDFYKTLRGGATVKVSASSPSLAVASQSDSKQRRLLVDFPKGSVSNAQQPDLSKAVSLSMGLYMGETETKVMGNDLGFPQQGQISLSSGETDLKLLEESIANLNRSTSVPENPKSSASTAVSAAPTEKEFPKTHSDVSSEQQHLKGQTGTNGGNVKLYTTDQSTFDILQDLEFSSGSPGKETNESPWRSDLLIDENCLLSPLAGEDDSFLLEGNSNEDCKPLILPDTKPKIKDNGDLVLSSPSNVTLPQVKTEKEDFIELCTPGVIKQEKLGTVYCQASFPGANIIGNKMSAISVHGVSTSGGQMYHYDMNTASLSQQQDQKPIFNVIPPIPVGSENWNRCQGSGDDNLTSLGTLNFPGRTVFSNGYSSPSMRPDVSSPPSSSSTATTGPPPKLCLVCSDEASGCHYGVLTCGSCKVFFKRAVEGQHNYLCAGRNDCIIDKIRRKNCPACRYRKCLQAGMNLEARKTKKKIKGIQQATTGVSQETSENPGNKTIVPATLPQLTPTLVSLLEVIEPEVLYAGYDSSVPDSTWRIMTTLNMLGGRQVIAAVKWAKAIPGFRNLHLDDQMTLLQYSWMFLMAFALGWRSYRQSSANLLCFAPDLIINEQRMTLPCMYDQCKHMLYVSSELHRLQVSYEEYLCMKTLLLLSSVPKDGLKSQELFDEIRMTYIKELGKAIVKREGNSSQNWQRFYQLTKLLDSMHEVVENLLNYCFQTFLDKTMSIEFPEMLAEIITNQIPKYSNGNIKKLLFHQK
Chain of Peroxisome proliferator-activated receptor gamma (Homo sapiens) (P37231 whole entry, looked up): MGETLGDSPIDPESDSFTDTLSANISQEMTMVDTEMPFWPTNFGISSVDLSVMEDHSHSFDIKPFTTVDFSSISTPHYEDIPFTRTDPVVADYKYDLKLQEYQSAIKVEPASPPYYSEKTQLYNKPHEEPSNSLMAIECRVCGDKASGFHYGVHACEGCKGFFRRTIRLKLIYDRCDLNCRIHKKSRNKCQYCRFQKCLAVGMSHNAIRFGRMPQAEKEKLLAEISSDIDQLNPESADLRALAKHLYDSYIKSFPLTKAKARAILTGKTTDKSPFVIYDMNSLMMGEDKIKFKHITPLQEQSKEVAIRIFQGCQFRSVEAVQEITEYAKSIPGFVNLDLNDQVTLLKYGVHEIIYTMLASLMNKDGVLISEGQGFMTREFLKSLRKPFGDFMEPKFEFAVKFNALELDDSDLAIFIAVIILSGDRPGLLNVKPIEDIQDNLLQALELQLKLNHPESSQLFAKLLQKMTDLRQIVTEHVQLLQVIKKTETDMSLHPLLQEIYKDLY

For CC[C@@]1([C@@H]2O[C@@H]([C@H]3O[C@@](O)(CO)[C@H](C)C[C@@H]3C)C[C@@H]2C)CC[C@H]([C@]2(C)CC[C@]3(C[C@H](O)[C@@H](C)[C@@H]([C@@H](C)[C@@H](OC)[C@H](C)C(=O)O)O3)O2)O1 (stereo in doubt), the Potency (Aromatase (Homo sapiens)) was “inactive” and the outcome [1] was “inactive”.
With Cc1ccc2c(c1)[C@]13CCCC[C@@H]1[C@H](C2)N(C)CC3 the outcome [2] was “inactive”, the Potency [3] was “inactive” and the Potency [4] was “inactive”. For the same molecule, the outcome [5] was “inactive”, the Potency [6] was “inactive” and the outcome [7] was “inactive”. For the same molecule, the outcome [8] was “inactive”, the outcome [9] was “inactive” and the outcome [10] was “inactive”. For the same molecule, the outcome [11] was “inactive”, the outcome [12] was “inactive” and the outcome [13] was “inactive”. For the same molecule, the outcome [14] was “inactive”, the outcome [15] was “inactive” and the Potency [16] was “inactive”. The Potency [17] was “inactive”, the Potency [18] was 26.6 µM (active) and the Potency [19] was “inactive”. For the same molecule, the outcome [20] was “inactive”, the Potency [21] was “inactive” and the outcome [22] was “inactive”. For the same molecule, the outcome [23] was “inactive”, the Potency [24] was “inactive” and the Potency [25] was “inactive”. For the same molecule, the outcome [26] was “inactive”, the Potency (Aromatase (Homo sapiens)) was “inactive” and the outcome [27] was “inactive”. For the same molecule, the outcome [1] was “inactive” and the Potency [28] was “inactive”.
In the case of C#C[C@]1(OC(=O)CCCCCC)CC[C@H]2[C@@H]3CCC4=CC(=O)CC[C@@H]4[C@H]3CC[C@@]21C, the outcome [2] is reported as “inactive”, the Potency [3] is reported as 29.8 µM (active) and the Potency [4] is reported as “inactive”. For the same molecule, the outcome [5] was “inactive”, the Potency [6] was 8.41 µM (active) and the outcome [7] was “inactive”. For the same molecule, the outcome [8] was “inactive”, the outcome [9] was “inactive” and the outcome [10] was “inactive”. For the same molecule, the outcome [11] was “inactive”, the outcome [12] was “inactive” and the outcome [13] was “inactive”. For the same molecule, the outcome [14] was “inactive”, the Potency [17] was 21.3 µM (active) and the Potency [18] was 2.66 µM (active). The Potency [29] was 5.96 µM (active), the Potency [30] was 5.96 µM (active) and the Potency [19] was “inactive”. For the same molecule, the outcome [20] was “inactive”, the Potency [21] was 11.9 µM (active) and the Potency [31] was 11.9 µM (active). The Potency [32] was 19 µM (active), the Potency [24] was 0.338 µM [inconclusive] (active) and the Potency [25] was 0.596 µM (active). For the same molecule, the Potency [33] was “inactive”, the Potency (Aromatase (Homo sapiens)) was “inactive” and the outcome [27] was “inactive”. For the same molecule, the outcome [1] was “inactive”, the Potency [28] was “inactive” and the outcome [34] was “inactive”.
